Data: ChEMBL document CHEMBL4808148, “HDAC6 screening dataset using tau-based substrate in an enzymatic assay yields selective inhibitors and activators” (2021)
“And” between values parts separate entries of the source, which are not always exact repeats. Identical values can stand only once. Hit rate of the full screen: of about 5,600 compounds, about 390 (7%) showed an effect of 50% or more. The entries come from a sample that favours strong results as a whole.

Tests used:
[1] = target: T1, Protein deacetylase HDAC6 (Homo sapiens) (UniProt Q9UBN7); conditions: at 10 µM
T1 sequence (whole entry): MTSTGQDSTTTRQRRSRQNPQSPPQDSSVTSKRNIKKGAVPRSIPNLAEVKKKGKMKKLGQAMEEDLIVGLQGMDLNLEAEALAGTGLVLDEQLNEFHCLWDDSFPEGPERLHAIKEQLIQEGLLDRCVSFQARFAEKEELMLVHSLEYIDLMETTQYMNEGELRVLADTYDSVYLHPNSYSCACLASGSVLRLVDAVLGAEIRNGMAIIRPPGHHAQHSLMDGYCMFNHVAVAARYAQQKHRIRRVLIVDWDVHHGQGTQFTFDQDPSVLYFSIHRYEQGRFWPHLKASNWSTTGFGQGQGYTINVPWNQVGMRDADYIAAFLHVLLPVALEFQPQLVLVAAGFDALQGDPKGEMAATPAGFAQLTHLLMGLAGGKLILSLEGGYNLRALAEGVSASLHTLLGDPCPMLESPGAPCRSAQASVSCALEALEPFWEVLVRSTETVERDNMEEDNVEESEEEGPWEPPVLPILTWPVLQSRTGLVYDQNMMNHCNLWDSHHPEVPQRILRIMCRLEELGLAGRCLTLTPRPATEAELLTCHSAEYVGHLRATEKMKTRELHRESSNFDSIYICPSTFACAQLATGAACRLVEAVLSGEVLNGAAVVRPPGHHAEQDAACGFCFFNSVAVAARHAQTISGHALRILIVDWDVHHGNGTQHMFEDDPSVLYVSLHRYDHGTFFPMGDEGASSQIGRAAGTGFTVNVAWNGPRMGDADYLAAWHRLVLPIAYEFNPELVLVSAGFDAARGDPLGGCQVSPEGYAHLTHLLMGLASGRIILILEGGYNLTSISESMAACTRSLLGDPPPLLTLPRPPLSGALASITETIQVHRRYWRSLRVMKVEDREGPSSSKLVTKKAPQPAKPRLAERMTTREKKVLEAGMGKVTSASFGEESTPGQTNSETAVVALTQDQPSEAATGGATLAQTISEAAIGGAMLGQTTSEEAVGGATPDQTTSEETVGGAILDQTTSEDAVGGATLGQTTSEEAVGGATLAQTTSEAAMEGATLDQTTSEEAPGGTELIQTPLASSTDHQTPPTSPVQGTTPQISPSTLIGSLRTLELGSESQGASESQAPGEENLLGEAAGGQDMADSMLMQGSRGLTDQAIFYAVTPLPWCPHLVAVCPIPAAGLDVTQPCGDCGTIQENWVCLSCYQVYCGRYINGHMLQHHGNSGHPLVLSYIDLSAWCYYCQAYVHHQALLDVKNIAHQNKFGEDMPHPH

[2] = target: Protein deacetylase HDAC6 (Homo sapiens) (UniProt Q9UBN7); conditions: at 10 µM; remark: listed apart in the source

Compound	inhibition [1]	inhibition [2] [%]
CN(Cc1ccc(C(C)(C)C)cc1)Cc1cccc2ccccc12	2.21%	
O=C(O)CNC(=O)c1nc(Cl)c2ccccc2c1O	-6.14%	
CO[C@@H]1COCC[C@@H]1N[C@@H]1CC[C@@](C(=O)N2CCc3ncc(C(F)(F)F)cc3C2)(C(C)C)C1	41.3%	
N#Cc1cc(CN2CCC(Nc3ncnc4sc(Cl)cc34)CC2)ccc1F	6.29%	
NC(C(=O)O)c1ccc(C(=O)O)c(O)c1 (racemic)	-7.25%	
CC1(C)N=C(N)N=C(N)N1OCCCOc1cc(Cl)c(Cl)cc1Cl	12%	
COc1cccc([C@H](O)C2CCN(CCc3ccc(F)cc3)CC2)c1OC	-1.53%	
CO[C@H]1CC[C@@H](C(=O)c2ccc3nc4c(cc3c2)CCCO4)CC1	61%	
NKP-1339, CHEMBL5308480		34.9
Cc1cc(C(=O)Nc2nc3cccc(Cl)c3n2[C@@H]2CCCCN(C(=O)/C=C/CN(C)C)C2)ccn1	-3.32%	
Cn1cc(CCn2cnc(-c3cnn(C)c3)c2-c2ccc(C#N)cc2)cn1	15%	
Cn1ccc2cc(NC(=O)Nc3cccnc3)ccc21	88.1%	
CCCCNc1nc(N)c2[nH]c(=O)n(Cc3ccc(OCCN(C)C)nc3)c2n1	-9.47%	
CCCCCCN(CCCCCC)C(=O)Cc1c(-c2ccc(F)cc2)[nH]c2ccccc12	0.87%	
CCc1cccc(CC)c1NC(=O)N1Cc2[nH]nc(NC(=O)c3ccc(N4CCN(C)CC4)cc3)c2C1	7.27%	
Mangafodipir (trisodium), CHEMBL5308448		18
Sodium stibogluconate, CHEMBL2079699		0.83
Nc1ccc(/N=N/c2ccccc2)c(N)n1	102%	
O=c1[nH]c2ccccc2n1C1CCN(CCOc2ccccc2)CC1	20.9%	
CC(=C\c1ccc(Cl)cc1)/C(C)=N/O	2.85%	
CC(O)CCCCn1c(=O)c2c(ncn2C)n(C)c1=O (centres undefined)	14.8%	
N[C@@H]1CCCN(c2c(/C=C3\SC(=O)NC3=O)cccc2-c2ccccc2)C1	104%	
O=C1NC(=O)c2cc(Nc3ccc(F)cc3)c(Nc3ccc(F)cc3)cc21	41.3%	
CN(C)CC/C=C1\c2ccccc2CSc2ccccc21	33.1%	
CC[C@H]1OC(=O)[C@@](C)(F)C(=O)[C@H](C)[C@@H](O[C@@H]2O[C@H](C)C[C@H](N(C)C)[C@H]2O)[C@](C)(OC)C[C@@H](C)C(=O)[C@H](C)[C@H]2N(CCCCn3cc(-c4cccc(N)c4)nn3)C(=O)O[C@]12C	17.2%	
CCCn1c(=O)c2[nH]c(-c3cnn(Cc4cccc(C(F)(F)F)c4)c3)nc2n(CC)c1=O	101%	
O=C1C[C@@H](c2ccc(O)cc2)Oc2cc(O)ccc21	-5.99%	

Compound	inhibition [1]	inhibition [2] [%]
N#CC(Cc1ccc(O)cc1)c1ccc(O)cc1 (centres undefined)	21.2%	
CN1C(=O)C(F)=C[C@]2(C)[C@H]3CC[C@]4(C)[C@@H](C(=O)NCc5nc6cccnc6[nH]5)CC[C@H]4[C@@H]3CC[C@@H]12	-0.34%	
COc1cc(Nc2nc3ccccc3nc2NS(=O)(=O)c2ccc(NC(=O)c3ccc(C)c(OC)c3)cc2)cc(OC)c1	17.4%	
CC1=C(/C=C/C(C)=C/C=C/C(C)=C/C=C/C=C(C)/C=C/C=C(C)/C=C/C2=C(C)C(=O)[C@@H](O)CC2(C)C)C(C)(C)C[C@H](O)C1=O	10.4%	
Cn1cc(/C=C2/C(=O)Nc3cccnc32)c2ccccc21	99.5%	
Cc1c(C)c2c(c(C)c1O)C[C@@](C)(CCC[C@H](C)CCC[C@H](C)CCCC(C)C)OC2	18.1%	
Cc1cc(CC(C)CC(C)(C)C)n(O)c(=O)c1 (centres undefined)	-5.15%	
CC(C)=CCC/C(C)=C/CC/C(C)=C/CSc1ccccc1C(N)=O	-0.26%	
COc1ccc(C2C(=O)c3ccccc3C2=O)cc1	98.2%	
FC(F)c1nc2ccccc2n1-c1nc(N2CCOCC2)nc(N2CCOCC2)n1	29.1%	
CC1(C(=O)O)NCCc2cc(O)c(O)cc21 (centres undefined)	-7.17%	
OC[C@H]1O[C@@H]2O[C@H]3[C@H](O)[C@@H](O)[C@@H](O[C@H]4[C@H](O)[C@@H](O)[C@@H](O[C@H]5[C@H](O)[C@@H](O)[C@@H](O[C@H]6[C@H](O)[C@@H](O)[C@@H](O[C@H]7[C@H](O)[C@@H](O)[C@@H](O[C@H]8[C@H](O)[C@@H](O)[C@@H](O[C@H]1[C@H](O)[C@H]2O)O[C@@H]8CO)O[C@@H]7CO)O[C@@H]6CO)O[C@@H]5CO)O[C@@H]4CO)O[C@@H]3CO	-4.02%	
O=c1cc(-c2ccc(O)cc2)oc2cc(O)cc(O)c12	97%	
O=C1Cc2cc(CCN3CCN(c4nsc5ccccc45)CC3)c(Cl)cc2N1	11.8%	
Cc1ccc2c(c1)C(=O)C1(O)CCN(c3ccccc3)C1=N2 (racemic)	1.13%	
Cn1cnc(-c2cc3nccc(Oc4ccc(NC(=S)NC(=O)Cc5ccccc5)cc4F)c3s2)c1	28%	
COc1cc2c(cc1C(F)(F)F)N(C(=O)Nc1cc(F)cc(-c3cccnc3)c1)CC2	-6.46%	
hemin, CHEMBL5308479		56.4
CNc1cc2c(Nc3cccc(Br)c3)ncnc2cn1	9.09%	
CCNC(=O)/C=C/c1cccc(Br)c1	54.9%	
O=C(c1ccc(C(=O)N2CCC(N3CCCC3)CC2)c(Nc2ccccc2)c1)N1CCC(N2CCCC2)CC1	28.5%	
O=C(Nc1ccccc1)Nc1ccc(-c2ccc(C(=O)[C@@H]3CCC[C@H]3C(=O)O)cc2)cc1	4.7% and 12.5%	
CCCCC1=NC2(CCCC2)C(=O)N1Cc1ccc(-c2ccccc2-c2nnn[nH]2)cc1	-8.81%	
Clc1cccc(Cl)c1CSc1nnc(-c2cnccn2)s1	65.2%	
Cn1c(=O)n(-c2ccc(C(C)(C)C#N)cc2)c2c3cc(-c4cnc5ccccc5c4)ccc3ncc21	-9.93%	
Cc1ccc(S(N)(=O)=O)cc1	-0.54%	
Cc1cccc(C)c1NC(=O)c1ccc(N)cc1	7.12%	
